This note sets out measurements from PubChem BioAssay.

The nature of experiment [1]: Her2 expression decrease, cell viability multiplex – SKBR3 breast tumor cells, AlphaScreen, ATP viability, primary screen (AID 461;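 active = Her2 level under about 52% in both replicate screens, with viability over 70% of control, limit read from the data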;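 as to Her2 level: lower value means less Her2 protein in the cells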;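 as to viability: percent of carrier control wells set as 100% viability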). The following applies: SKBR3 Her2 protein level, 18-24 h, measured here: SKBR3 viability, ATP luminescence, at 10 µM. In general terms: Alpha assays give light when donor and acceptor beads are brought close together.
The target of experiment [2] is Receptor tyrosine-protein kinase erbB-2 (Homo sapiens) (UniProt P04626). Described as above. The following applies: 18-24 h, at 10 µM, stronger effect = lower value.
Experiment [3] can be described thus: reduced viability of SK-BR-3 breast cancer cells – cell-based, 24 h, human, pilot screen (AID 572;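 active = viability at or below 10% of carrier control in both of two separate runs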;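 also: compound exposure lasted between 18 and 24 h rather than exactly 24 h; 100% = carrier-treated control wells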). The following applies: SK-BR-3 viability, CellTiter-Glo luminescence, at 10 µM, stronger effect = lower value. (Cellular ATP, detected with luciferase, serves as a proxy for viable cell number.)
Experiment [4] in a line: HUVEC growth inhibition – cell-based, human, primary screen (AID 575;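 active = viability at or below 30% in both replicate assays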;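 also: 100% = median of untreated cell wells with 0.1% DMSO on each plate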). Particulars: HUVEC proliferation, CellTiter-Glo luminescence, 72 h; at 10 µM; stronger effect = lower value.
Experiment [5] in a line: H69AR cell proliferation blockers – human, duplicate replicates, primary screen (AID 580;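 active = viability at or under a set limit in both replicates, limit being median viability minus 3 SD, cut at about 48% in these data, passing the limit was not always enough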;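 also: 100% = mean luminescence of untreated wells and 0% = no signal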). The following applies: H69AR lung tumor cells viability, ATP luminescence, 72 h; at 10 µM; stronger effect = lower value.
Experiment [6] can be described thus: MRP1 drug-resistance reversers in H69AR cells – cell-based, doxorubicin co-treatment, pilot screen (AID 601). The following applies: CellTiter-Glo, 72 h, at 10 µM; for differential viability (reversal): stronger effect = higher value.
Experiment [7] in a line: yeast transport mutant growth inhibition pilot in 384-well plates, post-Golgi transport modulator project (AID 636; in the data active = inhibition above about 31%). Particulars: absorbance 615 nm, about 18 h, stronger effect = higher value.
A short description of experiment [8]: growth suppression of yeast trafficking mutant, preliminary HTS, modulators of trafficking downstream of Golgi apparatus project, 1536-format plate, OD 615 nm (AID 637; in the data active = inhibition above about 30%). The following applies: yeast transport mutant growth, absorbance 615 nm, 18 h; stronger effect = higher value.
The nature of experiment [9]: S. cerevisiae growth inhibition in permissive medium (OD615), pilot counter-assay for S. cerevisiae lifespan shortening project, permissive growth control (AID 705;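 active = growth inhibition above 25% in both replicates, a cutoff set 3 SD above the mean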). The following applies: OD615, 24 h, at 10 µM, stronger effect = higher value.
Experiment [10] can be described thus: S. cerevisiae growth inhibition in restrictive medium, OD615, pilot screen, restrictive growth control, yeast lifespan reduction project (AID 706;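 active = growth inhibition above a set limit, 3 SD over mean compound inhibition, in both replicates, cut at about 43% in these data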;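 also: modified DeaD lifespan yeast strain shifted to restrictive glucose medium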). The following applies: OD615, 48 h, at 10 µM, stronger effect = higher value.
Experiment [11] can be described thus: doxorubicin toxicity protection in MRP-1 cells – H69AR cells, CellTiter-Glo, duplicate, MRP-1 activator project, pilot screen (AID 807;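 active = viability increase at or above a cutoff of the median across tested compounds plus 3 SD, cut at about 8.5% in these data, passing the limit was not always enough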;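 also: compound pretreatment 18-22 h then 72 h combined with doxorubicin; 0% = doxorubicin alone and 100% = vehicle without doxorubicin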). Particulars: H69AR viability with doxorubicin, CellTiter-Glo luminescence; at 10 µM; stronger effect = higher value.
Experiment [12] is described as follows: viability of HCT116 without oncogenic beta-catenin – human colon tumor cells, pilot screen (AID 823;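 active = cell viability at or below a set limit in both duplicate runs, the limit being the all-compound median minus 4 SD, cut at about 23% in these data, passing the limit was not always enough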;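 also: 0% = wells killed by 20 µM Hyamine and 100% = untreated DMSO cell wells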). Particulars: HCT116 beta-catenin knockout viability, CellTiter-Glo, 60 h; at 10 µM; stronger effect = lower value.
A short description of experiment [13]: viability of PTEN-null HCT116 cells – cell-based, HCT116 clonal line, CellTiter-Glo, pilot screen (AID 824;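 active = viability at or below 27.92% in each of two runs, the all-compound median minus 4 SD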;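 also: 0% = 20 µM Hyamine control and 100% = vehicle cell control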). The following applies: HCT116 PTEN-deleted viability, 60 h, at 10 µM, stronger effect = lower value.
Experiment [14] in a line: RAM pathway blockade in budding yeast – dse1pr::URA3 reporter, 5-FOA selection, pilot screen (AID 869;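 active = inhibition over a set limit, the all-compound mean plus 3 SD, in both replicate runs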;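 also: 0% = DMSO wells with no growth and 100% = 10 µM 1-NA-PP1 with full growth; RAM network block rescues cells from 5-FOA so hits raise OD615 growth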). The following applies: S. cerevisiae dse1pr::URA3 5-FOA growth, OD615, 2 d; at 10 µM; stronger effect = higher value; strain carries analog-sensitive mutant Cbk1 kinase.
The nature of experiment [15]: RAM signaling pathway blockade in yeast – S. cerevisiae, Pdr1DBD-CYC8 efflux-inhibited sensitized strain, primary screen (AID 1298;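 active = RAM network inhibition above 8.4% in each of two replicates, 3 SD over the compound average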;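 also: 0% = DMSO untreated cells without growth and 100% = 10 µM 1-NA-PP1 full growth; higher means more yeast growth rescued from 5-FOA killing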). The following applies: S. cerevisiae cbk1-as DSE1-URA3 strain, 5-FOA growth OD615, 2 d; at 50 µM; stronger effect = higher value.
The mark [16] stands for this setting: H69AR cells + 2 uM doxorubicin, measured here: viability with 2 uM doxorubicin, stronger effect = lower value.
The mark [17] stands for this setting: H69AR cells, compound alone cytotoxicity.

As a reminder, the viability is a read-out of living cells in per cent, often relative to untreated cells. For orientation: inhibition means the change of the read-out against control, counted positive when it falls.

Inconclusive results are not listed. Active and inactive are the calls of the source.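 The calls were made as follows, unless noted: active = viability loss from added drug above about 55%, and viability with drug at most 40%, in both replicates (limit read from the data, passing the limit was not always enough); inconclusive = both conditions met in only one replicate; inactive = neither replicate meets both conditions.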

Receptor tyrosine-protein kinase erbB-2 (Homo sapiens), sequence (P04626 whole entry, looked up): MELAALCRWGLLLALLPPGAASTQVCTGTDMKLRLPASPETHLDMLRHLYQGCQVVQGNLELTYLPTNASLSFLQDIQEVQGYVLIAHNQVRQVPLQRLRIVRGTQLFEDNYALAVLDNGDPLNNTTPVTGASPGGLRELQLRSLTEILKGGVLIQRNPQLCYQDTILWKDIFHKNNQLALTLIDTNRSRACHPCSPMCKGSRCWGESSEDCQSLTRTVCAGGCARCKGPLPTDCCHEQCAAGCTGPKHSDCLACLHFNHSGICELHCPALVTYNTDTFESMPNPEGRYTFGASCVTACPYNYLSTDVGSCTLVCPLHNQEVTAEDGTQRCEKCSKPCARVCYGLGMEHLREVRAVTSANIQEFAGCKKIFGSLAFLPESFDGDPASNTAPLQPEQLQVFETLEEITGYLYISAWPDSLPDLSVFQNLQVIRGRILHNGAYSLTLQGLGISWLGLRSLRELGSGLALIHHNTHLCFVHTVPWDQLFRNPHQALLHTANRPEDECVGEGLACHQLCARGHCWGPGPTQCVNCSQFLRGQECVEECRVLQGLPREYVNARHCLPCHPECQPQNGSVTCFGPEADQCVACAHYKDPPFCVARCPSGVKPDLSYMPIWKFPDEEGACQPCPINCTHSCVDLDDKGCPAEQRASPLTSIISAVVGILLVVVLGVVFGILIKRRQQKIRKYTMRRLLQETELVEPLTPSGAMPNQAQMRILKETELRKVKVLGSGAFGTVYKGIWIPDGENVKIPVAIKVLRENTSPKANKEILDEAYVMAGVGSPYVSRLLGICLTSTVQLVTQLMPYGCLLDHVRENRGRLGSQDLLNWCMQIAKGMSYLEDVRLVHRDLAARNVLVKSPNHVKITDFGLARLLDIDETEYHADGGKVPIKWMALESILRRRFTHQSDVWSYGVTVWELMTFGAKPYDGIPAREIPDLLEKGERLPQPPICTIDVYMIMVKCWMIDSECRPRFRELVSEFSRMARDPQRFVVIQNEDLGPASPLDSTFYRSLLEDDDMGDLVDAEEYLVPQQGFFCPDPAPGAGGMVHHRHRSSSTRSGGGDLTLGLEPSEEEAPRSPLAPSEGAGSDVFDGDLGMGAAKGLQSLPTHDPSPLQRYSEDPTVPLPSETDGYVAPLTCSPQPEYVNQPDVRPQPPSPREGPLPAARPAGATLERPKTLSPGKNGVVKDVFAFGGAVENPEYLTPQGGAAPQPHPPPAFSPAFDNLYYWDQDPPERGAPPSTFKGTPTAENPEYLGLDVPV

In the case of `Cc1nnc(SCC(=O)Nc2ccc3c4c(cccc24)CC3)n1C`, the viability in experiment [1] was 102%; in experiment [3], 102% (inactive); in experiment [4] it was 93.2% (inactive); in experiment [5], 86.9% (inactive); in [6] (setting [16]) it was 86.8%; in experiment [6] (setting [17]) it was 86.9%. Further, the figures for the viability in experiment [12] and in experiment [13] were 92.9% (inactive) and 89.8% (inactive), respectively. In experiment [2], the Her2 level is 79% (inactive). Moreover, in experiment [6] (H69AR cells + 2 uM doxorubicin), the differential viability (reversal) is 0.115% (inactive). For the same molecule, the inhibition in experiment [7] is -6.08% (inactive); in [8] it was -3.83% (inactive); in experiment [14] it was 3.25% (inactive). Moreover, the growth inhibition in experiment [9] is -0.36% (inactive); in experiment [10], -5.08% (inactive). The viability increase in [11] was -4.3% (inactive). The RAM network inhibition in experiment [15] is 3.77% (inactive).
On to `COc1ccc(C(=O)NCc2nc3ccccc3[nH]2)cc1OC`, for which the viability in experiment [1] is 110%; in experiment [3] it was 110% (inactive); in experiment [4], 101% (inactive); in experiment [5], 107% (inactive); in [6] (setting [16]), 90.2%; in experiment [6] (setting [17]), 107%. Moreover, the viability in [12] was 102% (inactive); in [13] it was 98.2% (inactive). The Her2 level in experiment [2] was 115% (inactive). Besides, the differential viability (reversal) in experiment [6] (H69AR cells + 2 uM doxorubicin) was 16.6% (inactive). Besides, the inhibition in experiment [7] was -3.6% (inactive); in [8] it was -6.67% (inactive); in experiment [14] it was 2.96% (inactive). The growth inhibition was -9.82% (inactive) in experiment [9] and -15% (inactive) in experiment [10]. Further, in [11], the viability increase was 0.84% (inactive). In addition, the RAM network inhibition in experiment [15] was 6.63% (inactive).
In the case of `Cc1cc(C)nc(/N=C2\NC(=O)CC(C(=O)O)N2c2ccc(Cl)cc2)n1` (stereo not given), the viability is 106% in experiment [1]; 106% (inactive) in experiment [3]; 88.7% (inactive) in experiment [4]; 96% (inactive) in experiment [5]; 92.9% in experiment [6] (setting [16]); 96% in experiment [6] (setting [17]). Also, the viability in experiment [12] was 99.5% (inactive); in experiment [13] it was 102% (inactive). For the same molecule, the Her2 level in experiment [2] was 100% (inactive). Besides, in [6] (H69AR cells + 2 uM doxorubicin), the differential viability (reversal) was 3.08% (inactive). The results for the inhibition in [7], in experiment [8] and in experiment [14] were -6.53% (inactive), 5.17% (inactive) and 1.93% (inactive), respectively. Further, the growth inhibition in experiment [9] is 0.655% (inactive); in experiment [10] it was 5.68% (inactive). Moreover, the viability increase in [11] is 1.08% (inactive). In [15], the RAM network inhibition was 3.63% (inactive).
On to `Nc1cccc2c1C(=O)N(c1ccccc1)C2=O`, for which the viability in experiment [1] was 95%; in experiment [3], 95% (inactive); in [4] it was 91.4% (inactive); in experiment [5] it was 98.8% (inactive); in experiment [6] (setting [16]), 84.1%; in [6] (setting [17]) it was 98.8%. Besides, the viability is 106% (inactive) in [12] and 95.2% (inactive) in experiment [13]. Also, the Her2 level in [2] was 97% (inactive). In addition, the differential viability (reversal) in experiment [6] (H69AR cells + 2 uM doxorubicin) is 14.7% (inactive). Besides, the figures for the inhibition in experiment [7], in experiment [8] and in experiment [14] were -3.87% (inactive), -1.48% (inactive) and 1.5% (inactive), respectively. The growth inhibition in [9] is -10.6% (inactive); in [10] it was -8.73% (inactive). Moreover, the viability increase in experiment [11] was -2.17% (inactive). For the same molecule, the RAM network inhibition in experiment [15] was 0.47% (inactive).
Regarding `CC1Cc2nc(SCC(=O)Nc3nccs3)n(C)c(=O)c2S1` (stereo not given), the viability in experiment [1] is 90%; in experiment [3], 90% (inactive); in [4], 72.7% (inactive); in experiment [5], 77.8% (inactive); in experiment [6] (setting [16]), 77.8%; in experiment [6] (setting [17]), 77.8%. The figures for the viability in experiment [12] and in [13] were 105% (inactive) and 96.7% (inactive), respectively. Besides, the Her2 level in [2] is 89% (inactive). Further, the differential viability (reversal) in experiment [6] (H69AR cells + 2 uM doxorubicin) was -0.05% (inactive). Moreover, the inhibition in experiment [7] is -5.07% (inactive); in experiment [8], -1.67% (inactive); in experiment [14], 1.56% (inactive). The growth inhibition in [9] was -2.9% (inactive); in experiment [10], -5.05% (inactive). Further, the viability increase in experiment [11] was -2.52% (inactive). The RAM network inhibition in experiment [15] is 6.27% (inactive).
